# Assay results reported in PubChem BioAssay.
# The source made the active and inactive calls.
# Key:
# [1] = compound effects on lung adenocarcinoma cell viability – A549, calcein-AM fluorescence, 48 h, basal, profiling panel (AID 1162); conditions: higher = more signal; further: test concentration not given here
# [2] = compound effects on differentiated 3T3-L1 adipocyte viability – cell-based, 3T3-L1 adipocytes, calcein-AM fluorescence, 48 h, basal, profiling panel (AID 1163); conditions: 3T3-L1 adipocytes viability, higher = more signal; further: test concentration not given here
# [3] = compound effects on hepatocellular carcinoma cell viability – HepG2, calcein-AM fluorescence, 48 h, basal, profiling panel (AID 1164); conditions: higher = more signal; further: test concentration not given here
# [4] = compound effects on multiple myeloma cell viability – MM1S, calcein-AM fluorescence, 48 h, basal, profiling panel (AID 1165); conditions: higher = more signal; further: test concentration not given here
# [5] = calcein-AM signal in unstimulated myeloma cells – cell-based, calcein-AM fluorescence, 48 h, PK04 Diversity Set, profiling panel (AID 1166); conditions: RPMI8226 myeloma viability, higher = more signal;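 further: cells grown under basal conditions without added stimulus; test concentration not given here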
# [6] = JC-1 mitochondrial signal, unstimulated HepG2 cells – cell-based, JC-1 fluorescence, 24 h, 100 nL compound, profiling panel (AID 1167); conditions: HepG2 mitochondrial potential, higher = more signal; further: test concentration not given here
# [7] = JC-1 mitochondrial signal, unstimulated adipocytes – cell-based, JC-1 fluorescence, 3T3-L1 adipocytes, 24 h, 100 nL compound, profiling panel (AID 1168); conditions: JC-1 mitochondrial fluorescence, higher = more signal, called active from +8 up or from −8 down; further: test concentration not given here
# [8] = JC-1 mitochondrial signal, unstimulated myeloma cells – cell-based, JC-1 fluorescence, RPMI8226, 24 h, 100 nL compound, profiling panel (AID 1169); conditions: JC-1 mitochondrial potential fluorescence, higher = more signal; further: test concentration not given here
# [9] = JC-1 mitochondrial signal, unstimulated MM1S myeloma – cell-based, JC-1 fluorescence, 24 h, 100 nL compound, profiling panel (AID 1170); conditions: MM1S mitochondrial potential, higher = more signal; further: test concentration not given here
# [10] = resazurin metabolic signal in A549 cells – cell-based, resazurin fluorescence, 24 h, PK04 Diversity Set, profiling panel (AID 1171); conditions: A549 viability, higher = more signal, called active from +8 up or from −8 down; further: test concentration not given here
# [11] = resazurin metabolic signal in HepG2 cells – cell-based, resazurin fluorescence, 24 h, PK04 Diversity Set, profiling panel (AID 1172); conditions: HepG2 viability, higher = more signal; further: test concentration not given here
# [12] = budding yeast growth changes without added modifier – OD600, strain BY4716, 24 h, basal condition, primary screen (AID 1173); conditions: S. cerevisiae BY4716 growth, OD600, 24 h; higher = more signal, called active from +8 up or from −8 down
# [13] = viability profiling in MM1S myeloma cells – cell-based, resazurin fluorescence, basal, 24 h, PK04 Diversity Set, profiling panel (AID 1174); conditions: higher = more signal, called active from +8 up or from −8 down; further: test concentration not given here
# [14] = biological target: Dihydroorotate dehydrogenase (quinone), mitochondrial (Plasmodium falciparum (isolate 3D7)) (UniProt Q08210); experiment: inhibition of P. falciparum DHODH – biochemical, C-terminal His tag, absorbance 600 nm, primary screen (AID 1175); conditions: PfDHODH enzyme, DCIP absorbance 600 nm; higher = more signal, called active from +8 up or from −8 down;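 further: recombinant parasite enzyme with a five histidine tag at its C terminus; test concentration not given here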
# [15] = growth modulation of vineyard yeast isolate – strain RM11-1a, OD600, basal, 24 h, primary screen (AID 1177);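 further: cultures grown under basal conditions with no added stressor; test concentration not given here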; conditions: S. cerevisiae RM11-1a growth, OD600, 24 h; higher = more signal, called active from +8 up or from −8 down
# [16] = growth of efflux-deficient E. coli DRC39 – strain DRC39, OD650, 24 h, E. coli filamentation inducers, primary screen (AID 1178);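 further: growth measured as culture turbidity by optical density at 650 nm; test concentration not given here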; conditions: E. coli DRC39 acrAB, higher = more signal, called active from +8 up or from −8 down
# [17] = growth of efflux-deficient E. coli DRC39 – strain DRC39, OD650, 48 h, E. coli filamentation inducers, primary screen (AID 1179);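 further: screen aims at cell division blockers that make cells filament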; conditions: E. coli DRC39 delta-acrAB growth, higher = more signal, called active from +8 up or from −8 down
# [18] = viability profiling in RPMI8226 myeloma cells – cell-based, resazurin fluorescence, basal, 24 h, PK04 Diversity Set, profiling panel (AID 1180); conditions: higher = more signal;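 further: RPMI8826 multiple myeloma cell line at 5000 cells per well; test concentration not given here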
# [19] = biological target: E3 ubiquitin-protein ligase XIAP (Homo sapiens) (UniProt P98170); experiment: small molecules binding XIAP protein – biophysical, small-molecule microarray, fluorescence 635 nm, primary screen (AID 1181); conditions: higher = more signal;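 further: score merges 667 nm emission and signal to noise over triplicate slides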
# Chain of E3 ubiquitin-protein ligase XIAP (Homo sapiens) (P98170 whole entry, looked up): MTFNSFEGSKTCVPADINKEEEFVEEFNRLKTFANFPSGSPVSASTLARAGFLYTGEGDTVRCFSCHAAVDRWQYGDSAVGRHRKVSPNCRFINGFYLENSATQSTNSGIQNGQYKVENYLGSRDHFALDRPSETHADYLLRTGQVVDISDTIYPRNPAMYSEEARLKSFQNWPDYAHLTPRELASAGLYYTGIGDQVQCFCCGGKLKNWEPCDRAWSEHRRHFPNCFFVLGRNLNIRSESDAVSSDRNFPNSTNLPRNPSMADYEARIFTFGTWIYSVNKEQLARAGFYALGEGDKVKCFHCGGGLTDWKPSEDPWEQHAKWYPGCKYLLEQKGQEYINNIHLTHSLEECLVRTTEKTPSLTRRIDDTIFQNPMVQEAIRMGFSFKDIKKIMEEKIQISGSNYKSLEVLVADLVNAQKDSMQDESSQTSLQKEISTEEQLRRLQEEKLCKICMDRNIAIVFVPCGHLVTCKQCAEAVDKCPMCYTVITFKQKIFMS
# Chain of Dihydroorotate dehydrogenase (quinone), mitochondrial (Plasmodium falciparum (isolate 3D7)) (Q08210 whole entry, looked up): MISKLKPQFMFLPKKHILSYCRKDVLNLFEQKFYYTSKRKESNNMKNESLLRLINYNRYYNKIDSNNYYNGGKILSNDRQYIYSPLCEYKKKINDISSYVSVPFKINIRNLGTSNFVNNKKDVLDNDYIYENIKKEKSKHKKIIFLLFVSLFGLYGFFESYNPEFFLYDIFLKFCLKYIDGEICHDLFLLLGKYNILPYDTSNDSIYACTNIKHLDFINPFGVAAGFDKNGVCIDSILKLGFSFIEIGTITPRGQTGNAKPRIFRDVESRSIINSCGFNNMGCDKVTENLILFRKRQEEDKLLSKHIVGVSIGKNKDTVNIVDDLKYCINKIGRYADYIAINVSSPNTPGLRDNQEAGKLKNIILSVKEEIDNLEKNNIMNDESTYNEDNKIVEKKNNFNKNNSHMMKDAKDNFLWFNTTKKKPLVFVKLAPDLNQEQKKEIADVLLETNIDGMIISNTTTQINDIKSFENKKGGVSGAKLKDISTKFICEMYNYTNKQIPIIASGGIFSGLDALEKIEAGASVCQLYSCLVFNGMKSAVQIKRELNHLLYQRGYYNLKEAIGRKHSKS
Compound,z-score [1],z-score [2],z-score [3],z-score [4],z-score [5],z-score [6],z-score [7],z-score [8],z-score [9],z-score [10],z-score [11],z-score [12],z-score [13],composite z-score [14],z-score [15],z-score [16],z-score [17],z-score [18],composite z-score [19]
O=C(CS)NCCCCCNC(=O)[C@H]1C[C@H]2C(=O)N[C@@H](Cc3ccccc3)C(=O)N2[C@H]1c1ccc(O)cc1,-0.142,1.62,-1.02,-0.193,0.575,0.248,0.765 (inactive),-0.539,0.368,0.411 (inactive),0.0833,0.359 (inactive),1.19 (inactive),0.44 (inactive),0.895 (inactive),0.394 (inactive),0.102 (inactive),0.833,0.0123
C=CCN(C(=O)C1N(c2ccc(CCO)cc2)C(=O)C2C(C(=O)O)C3C=CC21O3)C(C)(C)C (stereo unspecified),0.478,1.86,0.134,1.69,-0.265,0.556,2.37 (inactive),0.0149,1.08,-1.3 (inactive),0.43,-1.39 (inactive),1.06 (inactive),-0.363 (inactive),-1.41 (inactive),1.44 (inactive),0.94 (inactive),0.327,-0.253
CO[C@H]1COC(=O)CC=C[C@H](C)[C@@H](OC)COC(=O)CC=C[C@@H]1C,1.09,0.569,1.06,0.244,0.859,1.36,0.425 (inactive),-0.36,0.758,0.99 (inactive),1.4,-1.65 (inactive),1.18 (inactive),0.522 (inactive),-1.38 (inactive),1.2 (inactive),1.21 (inactive),0.749,-0.199
C=CCOC(=O)[C@@H]1[C@H]2C(=O)O[C@H](c3ccccc3)[C@H](c3ccccc3)N2[C@H](c2ccc(OCCOC(=O)[C@H]3C[C@H]4C(=O)N5CCC[C@H]5C(=O)N4[C@H]3c3ccc(O)cc3)cc2)[C@@]12C(=O)Nc1ccccc12,0.17,1.25,-1.06,-0.222,-0.931,-1.16,0.597 (inactive),-0.674,-0.393,-0.0653 (inactive),-0.379,-0.117 (inactive),0.201 (inactive),0.0956 (inactive),0.256 (inactive),0.197 (inactive),-0.148 (inactive),1.03,-0.217
CC(C)(C)OC(=O)CC[C@]1(C(=O)NCCN2CCOCC2)N=C(c2ccc(OCCCO)cc2)O[C@H]1c1ccccc1CN=[N+]=[N-],0.327,1.13,0.0133,1.31,-0.722,-0.131,0.289 (inactive),-0.0354,0.671,0.619 (inactive),-0.0646,-1.56 (inactive),1.07 (inactive),-0.114 (inactive),-1.36 (inactive),1.16 (inactive),0.277 (inactive),1.38,0.564
O=[N+]([O-])c1ccc(C[n+]2ccc3ccc(O)cc3c2)o1,1.21,0.233,-0.489,0.216,0.705,-1.43,-0.157 (inactive),-0.158,0.648,-1.02 (inactive),-0.104,-5.54 (inactive),0.342 (inactive),-2 (inactive),-0.234 (inactive),-0.55 (inactive),-0.688 (inactive),0.405,0.411
CCCC[C@H]1OB(O)C[C@H]2C1=C(COC)C[C@H]1C(=O)N(Cc3ccccc3)C(=O)[C@H]12,0.485,0.938,-0.0393,0.405,-0.537,0.987,0.835 (inactive),0.361,1.46,0.272 (inactive),1.13,-3.65 (inactive),0.518 (inactive),0.282 (inactive),-1.67 (inactive),2.53 (inactive),0.942 (inactive),0.283,-0.12
CCC(=O)[C@]12O[C@@]3([C@@H]4C(=O)OCC[C@@H]41)N(Cc1ccccc1)C(C)=C(C(=O)OC)[C@@H](c1ccccc1)N3C2=O,0.997,0.873,-0.356,0.0552,1.08,0.499,0.995 (inactive),-0.752,-0.226,0.26 (inactive),0.859,-2.74 (inactive),0.83 (inactive),0.0379 (inactive),-0.704 (inactive),-0.101 (inactive),-0.0892 (inactive),0.95,0.0289
C=CC[C@]1(C(=O)O)N=C(c2ccc(OCCCO)cc2)O[C@H]1c1ccccc1,0.0248,1.88,0.0696,-0.394,-0.512,0.801,0.0186 (inactive),-0.755,1.29,0.692 (inactive),0.734,-2.31 (inactive),1.63 (inactive),1.51 (inactive),0.344 (inactive),2.94 (inactive),1.25 (inactive),1.77,0.109
